Data published in the supplement of paper PMC3334620.
The full ranking holds about 33,000 sequences; the median of “E-score (-0.5 to 0.5)” is about -0.012, and the highest 2% start at about 0.27. The list comes from a sample in which the highest values are over-represented; it also holds similar and randomly drawn sequences.

These sequences were tested against T1, Vhr1 (UniProt P40522) (assay: PBM E-score (8-mer binding enrichment) (E-score (-0.5 to 0.5)); higher = stronger / more preferred TF binding). Settings: protein concentration: 200 nM; construct: GST-full length.
T1 sequence: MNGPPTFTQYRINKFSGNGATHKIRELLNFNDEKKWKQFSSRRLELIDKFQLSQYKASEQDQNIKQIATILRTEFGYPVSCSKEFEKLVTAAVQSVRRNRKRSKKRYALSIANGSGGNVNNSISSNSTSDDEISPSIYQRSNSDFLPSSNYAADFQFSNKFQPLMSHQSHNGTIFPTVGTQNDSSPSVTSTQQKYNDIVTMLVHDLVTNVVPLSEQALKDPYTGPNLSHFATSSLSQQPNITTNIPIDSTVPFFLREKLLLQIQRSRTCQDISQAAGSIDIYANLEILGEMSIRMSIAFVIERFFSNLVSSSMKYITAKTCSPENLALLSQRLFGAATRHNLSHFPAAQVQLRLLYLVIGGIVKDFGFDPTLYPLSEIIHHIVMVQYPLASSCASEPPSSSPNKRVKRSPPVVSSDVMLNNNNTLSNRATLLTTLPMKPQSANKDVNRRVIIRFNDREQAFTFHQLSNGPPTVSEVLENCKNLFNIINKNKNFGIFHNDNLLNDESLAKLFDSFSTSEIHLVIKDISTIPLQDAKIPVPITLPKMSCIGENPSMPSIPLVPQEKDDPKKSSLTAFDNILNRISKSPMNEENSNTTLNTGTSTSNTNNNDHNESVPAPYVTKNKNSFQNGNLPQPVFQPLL
Description: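 Universal 'all 10-mer' protein binding microarrays (Agilent AMADID 015681) probed with GST-tagged S. cerevisiae TFs (full-length or DBD) made by in vitro transcription/translation (PURExpress), about 100-200 nM. Bound TF was detected with fluorescent anti-GST. Each ungapped 8-mer (which stands for itself and its reverse complement) is scored by the PBM enrichment score (E-score), a modified Wilcoxon-Mann-Whitney statistic from -0.5 to +0.5, computed with the Universal PBM Analysis Suite. Scale: above 0.35 generally sequence-specific binding.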

Row | Sequence | PBM E-score
1 | TAGAGTGA | -0.0169
2 | AGTCAAGG | 0.196
3 | ACGGTCAT | 0.156
4 | CGGGTGAC | 0.143
5 | AGTCAAGC | 0.00212
6 | AGCCCTAC | -0.108
7 | TAGTAGAA | -0.199
8 | AGTGGTGC | -0.0378
9 | TCGAGTAA | 0.0538
10 | AATCATTC | 0.251
11 | ATGAGTGC | 0.0758
12 | AATGAGCC | -0.00477
13 | AGGACTAC | 0.067
14 | CGTACTCA | 0.283
15 | CACTCGAG | -0.029
16 | CACAATGA | 0.286
17 | AGATGACA | 0.0194
18 | AGAGTTTG | 0.0245
19 | CCAACAGA | -0.0653
20 | AATGCTAT | -0.0368
21 | GCAAACTA | 0.0776
22 | ACTGAGTC | 0.454
23 | CACCGCCA | 0.242
24 | TACAGTCA | 0.294
25 | CCAGGACA | -0.0732

Row | Sequence | PBM E-score
26 | ATTAGTGG | 0.141
27 | GCATCATA | 0.136
28 | TCGAATCA | 0.253
29 | ACTGGTCG | 0.0753
30 | CGAGTCCC | 0.186
31 | AACCCACG | 0.0933
32 | ATTTTGCC | -0.15
33 | GAGTAACA | 0.286
34 | AGGTCATG | 0.136
35 | ATCGACGG | 0.0804
36 | CCTATTAG | -0.167
37 | ACCCCAAG | -0.0964
38 | AGGATGAC | 0.112
39 | GGTGAGTA | 0.282
40 | CTTGCGGC | -0.0654
41 | CATACTCG | 0.18
42 | CAATGGTC | 0.115
43 | CAGGGTCG | 0.025
44 | CTGAGTTC | 0.0461
45 | AAGAATAC | 0.0498
46 | ACGAATCC | 0.117
47 | ATTCACCG | 0.159
48 | CCTCGCGC | -0.0292
49 | ATCAGTCG | 0.23
50 | ACGAGTCG | 0.322

Row | Sequence | PBM E-score
51 | GGGAGTCA | 0.47
52 | ACTATATA | 0.274
53 | AATCACAG | 0.27
54 | CAAATTGA | -0.124
55 | CAGTCAAA | -0.0678
56 | CAACATGA | 0.3
57 | AGTATGAT | 0.271
58 | ACAGCACG | 0.118
59 | ACTCTCAC | 0.115
60 | GACTCGGA | 0.278
61 | CAGCTAGA | 0.0392
62 | ACACAGCC | 0.232
63 | ATCTTGGA | 0.0371
64 | GACTCACC | 0.469
65 | CACCTTAA | -0.0968
66 | CACTCATC | 0.137
67 | ATACTGCA | 0.234
68 | ACCACCCG | -0.0147
69 | CGTGGTGA | -0.158
70 | CCAATTCG | -0.173
71 | GGCACATA | 0.13
72 | CATGGAGG | -0.101
73 | ACTCAGCC | 0.151
74 | AGATCCCT | -0.142
75 | GACAGCAA | -0.0406

Row | Sequence | PBM E-score
76 | ACAATATG | 0.325
77 | ACGACTTG | -0.0454
78 | GAGGGCAC | -0.205
79 | ACAGCTGG | -0.119
80 | AAAATTCA | -0.128
81 | AGGGCTCA | 0.0814
82 | ATTCATTG | 0.0738
83 | CGCGCGCG | 0.286
84 | TAGGAGCA | -0.0685
85 | CCGGCTCA | 0.0508
86 | TGATTCCA | 0.364
87 | AGCGGTCG | -0.301
88 | GAGTACTC | 0.345
89 | TCTAGAAA | -0.272
90 | AGCGACTC | 0.314
91 | AACAGCAT | 0.0405
92 | CTGGTAGA | 0.0523
93 | AAACTGGG | -0.192
94 | GGCGCGAA | 0.0599
95 | ATGCTCAG | 0.141
96 | GACTCAGC | 0.404
97 | CCTTCCCC | 0.0876
98 | GATCAACA | -0.0766
99 | CATCACCC | 0.103
100 | CACCAGAC | 0.309

Row | Sequence | PBM E-score
101 | GAGTCGTA | 0.405
102 | ATTAATCA | 0.217
103 | CAATTCTG | -0.077
104 | AGGTTGAA | -0.127
105 | AAATAGTG | -0.149
106 | AACCTCTC | -0.172
107 | ATGATTGC | 0.345
108 | CTGGTTCC | 0.0593
109 | CGCGAATC | 0.193
110 | GAACGATA | -0.0543
111 | CCATGCGA | 0.0318
112 | CTCCATCC | -0.162
113 | ATACATAC | 0.293
114 | CACCCGTC | 0.0428
115 | CAGTCAGG | 0.175
116 | GTGATTTA | 0.321
117 | GGATCCGA | -0.0296
118 | AGAATAGG | 0.026
119 | GATCATGC | 0.0952
120 | AGCATCTC | 0.0587
121 | CACGGTGG | 0.273
122 | CGGTCATA | -0.0676
123 | ACGACAAA | 0.092
124 | TGTCGGAA | 0.0453
125 | CCACACCC | 0.197

Row | Sequence | PBM E-score
126 | CCAGCGAG | 0.181
127 | ATGGTCGA | -0.0168
128 | GTTTGTGA | -0.0971
129 | ATATATAG | 0.132
130 | AGTCACTA | 0.366
131 | ACAGTATA | 0.11
132 | GCTCATGA | 0.16
133 | TACGTCAA | -0.139
134 | AACTACAC | 0.0739
135 | ACTCACAG | 0.325
136 | GCACCCAA | -0.0528
137 | AGTCAACG | 0.278
138 | ATGTCATC | 0.0412
139 | AAGGGGCG | -0.0512
140 | GACTCGCA | 0.319
141 | CGGTAGAC | -0.00049
142 | ACTCTTTC | -0.172
143 | ACGGGTGA | 0.117
144 | CTGATTCC | 0.261
145 | CAGCCAGG | 0.0621
146 | CAAATCAA | 0.0775
147 | CTCAATCA | 0.33
148 | GGGACACC | -0.0207
149 | CTGACCCC | -0.0745
150 | ATCATGGG | 0.272

Row | Sequence | PBM E-score
151 | CCGTCACC | -0.114
152 | CGTAATCA | 0.273
153 | AGTGGGAC | 0.0716
154 | TAGACTCA | 0.221
155 | GTGCGAAC | -0.037
156 | ACGGACTC | -0.0189
157 | GACACACC | 0.28
158 | AGACTCTC | 0.0937
159 | ATGTGTGC | 0.12
160 | GCACCTCC | -0.136
161 | GATACATA | 0.332
162 | GTCATCAC | 0.229
163 | GACCCACC | 0.224
164 | ACTCTTAC | 0.163
165 | CATGAGAG | 0.147
166 | AGAGAGTC | 0.215
167 | AATTGAGA | -0.0698
168 | CCATATCG | 0.245
169 | GCAGTCAC | 0.353
170 | ATAAAACA | -0.125
171 | CGTCATCC | 0.0455
172 | ACACACAA | 0.226
173 | AGACCTGC | -0.147
174 | CACAATGG | 0.176
175 | GCACTGAC | 0.0316

Row | Sequence | PBM E-score
176 | AGACTCAT | 0.353
177 | CTTGTAAA | -0.0609
178 | CGACTCTA | 0.225
179 | AACACACG | 0.00318
180 | TATAGTCA | 0.318
181 | CACACAGC | 0.307
182 | ATAGTCAG | 0.333
183 | GTACCCGA | -0.161
184 | TACTCGGA | 0.126
185 | CAAAACAA | -0.13
186 | CCGCAGTC | 0.274
187 | CGGTCACA | 0.0193
188 | AACCACCT | 0.0827
189 | ACGTGACA | -0.197
190 | CCTCGGCG | 0.283
191 | CGTGACGC | -0.144
192 | GTAGCTCA | 0.0143
193 | ATCATGGC | 0.143
194 | CGGTCACC | 0.0171
195 | CAATCATG | 0.289
196 | ACGCAGTC | 0.169
197 | ACCTTACT | -0.129
198 | AGGATTGG | -0.0691
199 | GCGACTAC | 0.341
200 | GTGAGCCA | 0.355

Row | Sequence | PBM E-score
201 | AGTAGTGA | 0.106
202 | ATGAGTCC | 0.389
203 | CATACTAG | 0.238
204 | ATACCCAC | 0.176
205 | CAAAAGGA | -0.2
206 | ACGATTAC | 0.161
207 | CGACTCCG | 0.391
208 | GGTGCTGA | 0.042
209 | ATCTCAAA | -0.0488
210 | ACCGGACG | 0.283
211 | ACTCACTC | 0.254
212 | GGCCAAAC | -0.155
213 | ACATTCAT | 0.0173
214 | CTATTGGA | -0.0419
215 | AGGAGACG | -0.176
216 | ATGGCTCC | 0.325
217 | AAGTGACA | 0.0587
218 | TTCCTCAA | -0.19
219 | ATTTCTGA | -0.152
220 | CGTTGCCC | -0.166
